Screening results deposited in PubChem by National Center for Advancing Translational Sciences (NCATS).
This is a sample that favours compounds with a hit; in the whole collection about 0.56% have one here.
CBFb-RUNX1 inh = qHTS Assay for Compounds Blocking the Interaction Between CBF-beta and RUNX1 for the Treatment of Acute Myeloid Leukemia; Runt-related transcription factor 1 (Homo sapiens) + Core-binding factor subunit beta …; AlphaScreen CBFb-His/RUNX1-biotin binding, biochemical; Potency, µM (highest dose often 59.8 µM), actives largely listed as inhibitors; 230,000 tested, under 10 active; AID 1477, 2009
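Bead-based AlphaScreen assay; binding partners His-tagged CBF-beta and biotinylated RUNX1 at 30 nM each. Compound exposure 15 min after a 20-min protein preincubation; bead step 90 min; all steps at room temperature.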
PKM2 act = qHTS Assay for Activators of Human Muscle isoform 2 Pyruvate Kinase | purified PKM2, Kinase-Glo ATP luminescence, activation; response scale: 0% is enzyme alone, no compound | Potency, µM (series often up to 57.5 µM), most hits filed as activators | 0.34% of 260,000 active | AID 1631, 2009; further: nearly all actives have a fitted effect of over 55% in size
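ATP formation by purified human PK-M2, quantified via coupled luciferase luminescence after 1 h at room temperature with 0.1 mM ADP and 0.5 mM PEP final.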
Luc counter = Counterscreen for Luciferase (Kinase-Glo TM) Inhibition; Kinase-Glo luciferase, ATP luminescence, 8 min; Potency, µM (highest dose often 38.3 µM), hits mostly inhibitors; 0.28% of 200,000 active; AID 1379, 2008; further: nearly all actives have a fitted effect of over 60% in size
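Inhibition of Kinase-Glo luciferase light generation was assessed at 10 uM ATP in pH 7.2 imidazole buffer, with luminescence measured after eight minutes at ambient temperature.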
GALK inhibitor = qHTS Assay for Inhibitors of Human Galactokinase (GALK); Purified GALK, Kinase-Glo residual ATP luminescence; Potency, µM (top dose mostly 57.5 µM), actives largely listed as inhibitors; 0.007% of 270,000 active; AID 1868, 2009
Target sequence (P51570 whole entry, looked up): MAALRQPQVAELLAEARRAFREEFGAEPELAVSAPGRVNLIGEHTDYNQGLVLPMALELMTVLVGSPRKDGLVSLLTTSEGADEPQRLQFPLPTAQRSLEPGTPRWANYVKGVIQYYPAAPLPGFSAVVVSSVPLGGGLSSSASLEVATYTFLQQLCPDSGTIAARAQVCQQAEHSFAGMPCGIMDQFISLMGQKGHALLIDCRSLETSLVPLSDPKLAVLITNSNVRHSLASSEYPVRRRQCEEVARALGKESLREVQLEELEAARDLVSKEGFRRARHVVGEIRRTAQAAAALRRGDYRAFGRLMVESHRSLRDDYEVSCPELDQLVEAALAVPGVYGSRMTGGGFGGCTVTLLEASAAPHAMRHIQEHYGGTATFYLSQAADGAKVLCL
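5 nM enzyme, 35 uM ATP, 100 uM galactose, 20 mM HEPES pH8.0, 5 mM MgCl2; 1 h RT; residual ATP by Kinase-Glo Plus luminescence, qHTS format.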
Tb PFK block = qHTS Assay to Find Inhibitors of T. brucei phosphofructokinase. T. brucei PFK, ADP-Glo luminescence. 0.17% of 330,000 active. Potency, µM (highest dose often 57.5 µM), hits mostly inhibitors. ATP-dependent 6-phosphofructokinase (Trypanosoma brucei brucei), O15648; further: nearly all actives have a fitted effect of over 60% in size
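PFK 1.25 nM, F6P 0.5 mM, ATP 0.1 mM, 0.1 M TEA pH 8.0, 5 mM MgCl2, 0.01% Tween20, 0.1% BSA; 45 min RT. ADP-Glo readout. qHTS titration up to 57 uM; curves fitted, compounds curve-classed.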
Large screens that a line does not name were inactive; ! = not confirmed by another sample. The call rests on the fitted dose curve; in most records, active means well fitted curve in the direction sought with a large enough effect; inconclusive means small, poorly fitted or top-dose-only effect, or another doubt; inactive means no such curve, though single readings can be large; an effect the other way counts as inactive or inconclusive.

c1ccc(-c2nc3ccccc3[nH]2)nc1	Luc counter 7.9µM (no result: GALK inhibitor)
C=CCN1c2ccccc2[C@]23C[C@@H](C(=O)OC)N(C(=O)COCc4ccccc4)C2=NC(C(=O)OC)=C(C(=O)OC)[C@H]13	none (no result: GALK inhibitor, Tb PFK block)
COc1ccc2nc(Cl)c(C3CC(c4ccco4)=NN3C(=O)CCCC(=O)O)cc2c1 (stereo not given)	PKM2 act 22µM (no result: Luc counter)
Oc1cc(CN2COc3ccccc32)c(O)cc1CNC1CCCCC1	none (no result: CBFb-RUNX1 inh, PKM2 act, GALK inhibitor, Tb PFK block)
COC(=O)CN1CC(=O)c2ccccc2S1(=O)=O	none (no result: PKM2 act, Luc counter, GALK inhibitor, Tb PFK block)
COc1ccc(NC(=O)CSc2ncn(-c3ccccc3)n2)cc1Cl	PKM2 act 14µM
O=C(NCc1ccccn1)c1c(O)c2cccc3c2n(c1=O)CC3	PKM2 act 8.9µM
Cc1ccn(S(=O)(=O)c2ccc3oc(=O)ccc3c2)n1	PKM2 act 10µM (no result: CBFb-RUNX1 inh, Luc counter)
NCCNC(=S)S	none (no result: CBFb-RUNX1 inh, PKM2 act, GALK inhibitor, Tb PFK block)
CC(=O)Nc1ccc2c(c1)/C(=C/c1ccc([N+](C)(C)C)cc1)c1ccccc1-2	none (no result: CBFb-RUNX1 inh, PKM2 act, GALK inhibitor, Tb PFK block)
CCc1nnc(SCC(=O)N2CCCc3ccccc32)nc1CC	none
COC(=O)/C=C\c1cc(O)ccc1O	none (no result: PKM2 act, GALK inhibitor, Tb PFK block)
Cn1ncc(Cl)c1C(=O)N1CCC(Cc2ccccc2)CC1	PKM2 act 22µM (no result: CBFb-RUNX1 inh, Luc counter)
C(=N\n1cnnc1)/c1cccn1-c1ccccc1	PKM2 act 28µM
O=C1c2c(O)ccc(O)c2C(=O)c2c(NCCNCCO)ccc(NCCNCCO)c21	CBFb-RUNX1 inh inconclusive, Luc counter 13µM! (no result: PKM2 act, GALK inhibitor)
Nc1ncnc2c1nc(N1CCCCC1)n2[C@@H]1O[C@@H]2COP(=O)(O)O[C@H]2[C@H]1O	none (no result: PKM2 act, Luc counter, GALK inhibitor, Tb PFK block)
O=c1[nH]c2cc3c(cc2cc1CN(Cc1ccccc1)Cc1nnnn1Cc1ccco1)OCCO3	PKM2 act inconclusive
COc1cccc(/C=N/Nc2nn3cnnc3c3ccccc23)c1	Luc counter 3.5µM
COc1cc(/C=N/Nc2nn3cnnc3c3ccccc23)ccc1O	Luc counter 13µM
CC1(C)C(=O)NC2=C1C(=O)C(=O)c1ccccc12	none (no result: PKM2 act, GALK inhibitor, Tb PFK block)
CCCCCCCCOc1c(OC)cc(/C=C/C(=O)N2CCN(c3ccc(C)c(C)c3)CC2)cc1OC	none (no result: PKM2 act, Luc counter, GALK inhibitor, Tb PFK block)
O=Nc1ccc(NOC(=O)c2ccccc2)cc1	Luc counter 10µM
O=C(NCCc1ccccc1)c1c(O)c2cccc3c2n(c1=O)CC3	none
Cn1ncc(Cl)c1C(=O)N1CCN(c2ccccc2)CC1	none (no result: CBFb-RUNX1 inh, Luc counter)
Cc1cc(C)n(S(=O)(=O)c2ccc3oc(=O)ccc3c2)n1	none (no result: CBFb-RUNX1 inh, PKM2 act, Luc counter)
Cc1cc(NC(=O)c2ccccc2)ncc1NC(=O)c1ccco1	Luc counter 2.2µM, Tb PFK block inconclusive
Cc1ccc2c(c1)c1nnc(SCC(=O)N3CCCc4ccccc43)nc1n2CC(=O)O	Luc counter 10µM
CCCC(=O)Nc1cnc(NC(=O)c2cccc(F)c2)cc1C	Luc counter 7.1µM
CCOC(=O)c1sc(NC(=O)c2ccccc2OC)nc1C	Luc counter 10µM
COc1ccc2nc(Cl)c(C3CC(c4ccco4)=NN3C(=O)CCC(=O)O)cc2c1 (stereo not given)	none (no result: GALK inhibitor)
O=C(Nc1ccc(NC(=O)c2ccco2)nc1)c1ccco1	none
COc1ccc(S(=O)(=O)N2CCc3cc(OC)c(OC)cc3C2)cc1	PKM2 act 7.9µM (no result: Luc counter)
Oc1cc(Nc2ccc(N3CCCCC3)cc2)cc2cccnc12	none (no result: CBFb-RUNX1 inh, PKM2 act, Luc counter, GALK inhibitor)
O=C(Nc1ccc(NC(=O)c2ccco2)nc1)c1ccccn1	Luc counter 10µM
O=C1c2ccccc2C(=O)c2c(Nc3ccc(CCO)cc3)ccc(O)c21	none (no result: CBFb-RUNX1 inh, Luc counter, GALK inhibitor)
Nc1cc(N)cc(-c2nc3ccccc3[nH]2)c1	CBFb-RUNX1 inh inconclusive
Cc1ccc(-c2nc3ccccc3[nH]2)s1	Luc counter 13µM
COc1ccc(-c2nc3ccccc3[nH]2)cc1	Luc counter 8.9µM
Cc1cc(-c2nc3ccccc3[nH]2)ccc1N	Luc counter 10µM
COc1ccccc1CN(Cc1cc2cc3c(cc2[nH]c1=O)OCCO3)Cc1nnnn1Cc1ccco1	PKM2 act 20µM
